Experimental findings from PubChem BioAssay AID710 (SRMLSC, 2007) are described below.

The campaign covered roughly 98,000 compounds. About 150 (0.15%) were called active. Many of the other results were omitted from the sample, so actives are more common in it than they were. Unmarked numbers belong to inactive results.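 Rule for the calls: active = growth inhibition above about 50% at one test dose (limit read from the data); inactive = the rest.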

A short description of the assay: antibacterial activity against E. coli BW25113 – strain BW25113, expanded library, OD600, primary screen (AID 710).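 Note: growth measured after 20 h incubation at 37 °C.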 To be noted: OD600 absorbance, at 100 µM, active compounds read high.
`Cc1cc(C)c(S(=O)(=O)N2C=CC(C(F)(F)F)=NCC2)c(C)c1`: the growth inhibition was 7%.

Turning to `O=C(Nc1cccc(Cl)c1)Nc1nnc(-c2ccccc2)o1`, the growth inhibition was 2%.

As for `CC(=O)c1ccc2c(c1)c1ccccc1n2CC(C)C`, the growth inhibition is -1%.

Regarding `Cc1ccc(Oc2ccc3c(c2)C(=O)N(c2cccc4cccnc24)C3=O)cc1`, the growth inhibition was 3%.

`C=CCn1c(SCC(=O)c2ccc(Br)cc2)nnc1C(C)NC(=O)Cc1ccc(OC)cc1` (stereo unspecified): the growth inhibition was 4%.

For the compound `CCCNC(=O)c1ccccc1NC(=O)CSCc1ccc(OC)cc1`, the growth inhibition was 0%.

For `C=CCOC(=O)C1=C(C)NC(C)=C(C(=O)OCC=C)C1c1cccs1`, the growth inhibition is 5%.

Consider `COc1ccc(Nc2nc(-c3ccccc3)cs2)cc1`, for which the growth inhibition was -6%.

Regarding `FC(F)(F)c1ccc2nnc(-c3c(Cl)cccc3Cl)n2c1`, the growth inhibition was -2%.

On to `COc1ccccc1CSc1nc2ccccc2[nH]1`, for which the growth inhibition was 8%.

On to `CSc1ccccc1C(=O)Nc1cccc(C(C)=O)c1`, for which the growth inhibition was -4%.

Regarding `CCOc1cccc(SCc2noc(C(=O)NC(C)C)c2C(=O)O)c1`, the growth inhibition was -4%.

Take `N=c1ccn(CC(=O)NC(N)=O)c2ccccc12`: the growth inhibition was -4%.

For `Cc1cc(-c2ccccc2)nc(N2CCC(C(=O)NC34CC5CC(CC(C5)C3)C4)CC2)n1`, the growth inhibition was -9%.

As to `CCC(=O)NC(NCC1CCCO1)C(Cl)(Cl)Cl` (stereo unspecified), the growth inhibition was 3%.

Regarding `Cc1ccc(Sc2cc(N3CCOCC3)nc(-c3ccccc3)n2)cc1`, the growth inhibition is -9%.

For the compound `COc1ccc(C(C#N)Nc2ccc(C)cc2)cc1` (stereo unspecified), the growth inhibition was 3%.

Regarding `CCOC(=O)c1nn(-c2cccc(C)c2)cc1C(=O)c1ccccc1`, the growth inhibition was 5%.

With `CN(C(=O)CC(NC(=O)c1ccccc1)(c1ccccc1)c1ccccc1)c1ccccc1`, the growth inhibition was -17%.

As to `COc1ccc(-c2cn(-c3ccc(C)cc3)c(=O)n2CC(=O)Nc2ccc(OC)c(OC)c2)cc1`, the growth inhibition was -4%.

Take `O=C(CN1CCSCC1)N/N=C/c1ccc(F)cc1`: the growth inhibition was 2%.

As for `CC(=O)Nc1ccc(N2C(=O)CCC2=O)cc1C`, the growth inhibition was 0%.

Take `NC(N)=N/N=C/c1ccc(OCc2ccc(Cl)cc2Cl)cc1`: the growth inhibition is 97% (active).

Consider `Cc1ccc(C2CC2C(=O)NN)cc1` (stereo unspecified), for which the growth inhibition is -12%.

As for `COc1ccc(-c2c(C(C)=O)c(C)nc3sc4c(=O)n(-c5ccc(C)cc5)nnc4c23)cc1`, the growth inhibition is -14%.

With `Cc1cc(NC(=O)CS(=O)(=O)c2cn(C)c3ccccc23)no1`, the growth inhibition was 0%.
